Source: PubChem BioAssay
The source made the active and inactive calls.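 The calls were made as follows, unless noted: active = inhibition above 20% together with a positive visual image hit; inconclusive = visual image hit but inhibition not above 20%; inactive = no visual image hit.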

Assays:
[1] = inhibitors of TNFa-induced NFkB p65 translocation, primary screen, imaging, HUVEC, MLSMR starter and 10KST1 sets (AID 438); settings: HUVEC TNFa-induced p65 nuclear translocation; cell count: measured here: nuclei count (cytotoxicity indicator), at 2.08 µM; inhibition: at 2 µM, stronger effect = higher value, 0% TNFa-plus-vehicle, 100% no-TNFa wells;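 also: compound added about 3h40 before a 20 min TNFalpha stimulation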;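 as to inhibition: signal is the nuclear over cytoplasmic p65 intensity ratio per well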
[2] = reduction of polyQ htt aggregates in cells – imaging, exon1htt(103Q)mCFP cells, high-content imaging, primary screen (AID 483;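 active = visual image review flags a hit and inhibition of aggregation exceeds 20%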;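 also: compound exposure lasted 3 days before fixation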;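 as to nuclei count: percent of the per-plate median nuclei count of sample wells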); settings: exon1htt(103Q)mCFP cell line, aggregate imaging, at 2 µM; inhibition of aggregation: stronger effect = higher value; nuclei count: measured here: cell count, toxicity
[3] = endothelial E-selectin expression blockers – imaging, HUVEC, immunofluorescence, MLSMR starter and 10KST1 sets, primary screen (AID 487;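 active = visually confirmed hit in the image check and inhibition above 20%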;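 as to inhibition: signal is fraction of cell area covered by stained E-selectin grains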;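 as to nuclei count: 100% = median nuclei count of all wells on the same plate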); settings: HUVEC TNFalpha-induced E-selectin immunofluorescence imaging, at 2 µM; inhibition: stronger effect = higher value; nuclei count: measured here: cell number, toxicity
[4] = Primary imaging screen for DUSP6 inhibitors that restore phospho-Erk in transfected HeLa cells, chemical complementation (AID 609;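 active = compounds giving at least 50% inhibition in the cell-based MKP-3 phosphatase rescue imaging test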;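 as to inhibition: phospho-Erk level distribution per well compared with pooled transfected vehicle control wells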); settings: HeLa MKP-3 transfected, phospho-Erk imaging KS statistic, at 10 µM, cells stimulated with TPA for 15 min
[5] = molecular target: Dual specificity protein phosphatase 6 (Homo sapiens) (UniProt Q16828); test: as above; settings: HeLa MKP-3 transfected, phospho-Erk imaging KS statistic; at 10 µM; stronger effect = higher value; cells stimulated with TPA for 15 min
Chain of Dual specificity protein phosphatase 6 (Homo sapiens) (Q16828 whole entry, looked up): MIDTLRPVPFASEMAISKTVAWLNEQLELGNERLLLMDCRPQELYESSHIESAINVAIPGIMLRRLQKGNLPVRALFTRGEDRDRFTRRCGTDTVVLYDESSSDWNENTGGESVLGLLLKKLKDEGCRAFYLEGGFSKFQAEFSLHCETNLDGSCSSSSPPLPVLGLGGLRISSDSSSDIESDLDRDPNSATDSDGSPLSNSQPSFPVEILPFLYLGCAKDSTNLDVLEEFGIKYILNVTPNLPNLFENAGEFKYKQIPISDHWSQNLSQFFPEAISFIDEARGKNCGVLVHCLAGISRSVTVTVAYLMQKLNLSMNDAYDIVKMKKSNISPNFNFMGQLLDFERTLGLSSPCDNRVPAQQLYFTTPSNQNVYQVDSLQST

[6] = molecular target: Voltage-gated potassium channel subunit beta-2 (Rattus norvegicus) (UniProt P62483); test: inhibitors of rat Kvbeta2 reductase activity – biochemical, NADPH fluorescence, primary screen (AID 622;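 active = fluorescence slope higher than the sample average by over 3 SD, cut at about -0.22 in these data, passing the limit was not always enough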;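 also: slope of raw intensity against log time taken from 70 to 1610 s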); settings: recombinant KvBeta, 4-cyanobenzaldehyde reduction, at 10 µM, stronger effect = higher value
Chain of Voltage-gated potassium channel subunit beta-2 (Rattus norvegicus) (P62483 whole entry, looked up): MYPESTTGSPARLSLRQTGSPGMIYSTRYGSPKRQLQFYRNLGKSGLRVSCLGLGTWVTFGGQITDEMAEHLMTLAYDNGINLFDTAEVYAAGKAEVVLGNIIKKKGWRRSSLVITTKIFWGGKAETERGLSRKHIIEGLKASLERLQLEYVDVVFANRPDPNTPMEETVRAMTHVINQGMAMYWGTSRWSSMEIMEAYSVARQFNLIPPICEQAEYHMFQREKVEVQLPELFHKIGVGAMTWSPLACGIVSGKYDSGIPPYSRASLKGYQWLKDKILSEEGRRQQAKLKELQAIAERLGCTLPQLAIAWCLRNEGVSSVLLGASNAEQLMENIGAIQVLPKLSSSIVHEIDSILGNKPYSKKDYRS

[7] = molecular target: Voltage-gated potassium channel subunit beta-2 (Rattus norvegicus) (UniProt P62483); test: enhancers of rat Kvbeta2 NADPH turnover – biochemical, NADPH fluorescence, primary screen (AID 623;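 active = NADPH fluorescence slope more negative than the mean of all samples by about 3 SD, 99.7% confidence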;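 also: fluorescence intensity change per second fitted from 20 to 320 s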); settings: Recombinant KvBeta, NADPH fluorescence decrease slope, 10 min; at 10 µM; stronger effect = lower value
[8] = molecular target: Muscarinic acetylcholine receptor M4 (Homo sapiens) (UniProt P08173); test: M4-linked GIRK flux change, two-sided – cell-based, HEK293 M4/GIRK, thallium flux, BTC-AM, M4 allosteric agonist project, primary screen (AID 625;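 active = fluorescence slope after compound addition differing from the mean of all tested samples at 99.7% confidence, mostly higher but some lower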;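 also: thallium influx through GIRK channels coupled to M4 in HEK293 cells with BTC-AM dye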); settings: at 10 µM, actives lie on both sides
Chain of Muscarinic acetylcholine receptor M4 (Homo sapiens) (P08173 whole entry, looked up): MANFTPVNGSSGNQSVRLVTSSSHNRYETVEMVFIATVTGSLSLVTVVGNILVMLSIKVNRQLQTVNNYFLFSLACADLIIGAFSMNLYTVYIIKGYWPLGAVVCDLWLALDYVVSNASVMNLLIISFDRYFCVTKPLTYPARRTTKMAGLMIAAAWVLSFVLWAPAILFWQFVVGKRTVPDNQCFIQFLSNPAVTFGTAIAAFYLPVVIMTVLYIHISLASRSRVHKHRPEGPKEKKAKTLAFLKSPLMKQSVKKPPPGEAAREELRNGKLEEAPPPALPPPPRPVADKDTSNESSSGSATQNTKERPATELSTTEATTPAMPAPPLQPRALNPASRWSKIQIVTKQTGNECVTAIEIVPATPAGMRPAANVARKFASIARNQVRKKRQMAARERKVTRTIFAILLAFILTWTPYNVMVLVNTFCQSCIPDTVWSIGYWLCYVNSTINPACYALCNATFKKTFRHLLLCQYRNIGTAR

[9] = inhibitors of larval lipid processing in zebrafish, primary screen, whole organism, PED6 fluorescence, gall bladder and intestine (AID 686;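 active = a full or partial loss of lipid-probe fluorescence in the fish gall bladder, intestine or both, judged by eye; inactive = no fluorescence loss, or compound toxic to the fish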;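 also: larvae 5 to 7 days old with five fish per well; signal comes from phospholipase A2 cleavage of quenched PED6 carried via bile; overnight exposure to compound and PED6 before scoring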); settings: Zebrafish larvae PED6 lipid processing, fluorescence scoring; screened at 20 µM (by protocol)
[10] = loss of swimming-algae plug formation – whole organism, Chlamydomonas reinhardtii, WT vs cilia-less mutant, absorbance, 96-well, primary screen (AID 463189;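 active = inhibition at or above 50% relative to wild type and mutant plate controls; inactive = inhibition below 50%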;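 also: 0% = wild type cc124 cells in DMSO and 100% = ciliumless bld1 mutant cells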); settings: Chlamydomonas reinhardtii gravitaxis, OD600 absorbance, 2 days; at 10 µM; stronger effect = higher value
[11] = blockers of RIG-like receptor reporter activation – cell-based, Sendai virus stimulus, luciferase, 10K MLSCN set, TLR/RLR signaling modifier project, primary screen (AID 602276;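 active = inhibition at or above 50% at 10 µM; inactive = inhibition below 50%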;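 also: firefly luciferase from ISG56 promoter only with Renilla not read in this screen; 0% = Sendai virus plus DMSO and 100% = medium plus DMSO without virus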); settings: HEK293 RL24 IRF3 luciferase reporter, at 10 µM, stronger effect = higher value
[12] = TLR3 IRF3 reporter activation blockers – cell-based, poly I:C stimulus, luciferase, 10K MLSCN set, primary screen (AID 602277;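 active = inhibition of the reporter signal at or above 50%; inactive = inhibition below 50%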); settings: HEK293-TLR3 RL24 IRF3 luciferase reporter, at 10 µM, stronger effect = higher value
[13] = molecular target: Alpha-2C adrenergic receptor (Homo sapiens) (UniProt P18825); test: compounds altering alpha2C-coupled GIRK flux – cell-based, HEK293 alpha2C/GIRK1/2, thallium flux, primary screen (AID 624;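 active = fluorescence slope after compound addition differing from the mean of all screened samples at 99.7% confidence, in either direction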;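 also: slope of fluorescence ratio to pre-addition baseline per second over 15 to 24 s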); settings: thallium flux BTC fluorescence, at 10 µM, actives lie on both sides
Chain of Alpha-2C adrenergic receptor (Homo sapiens) (P18825 whole entry, looked up): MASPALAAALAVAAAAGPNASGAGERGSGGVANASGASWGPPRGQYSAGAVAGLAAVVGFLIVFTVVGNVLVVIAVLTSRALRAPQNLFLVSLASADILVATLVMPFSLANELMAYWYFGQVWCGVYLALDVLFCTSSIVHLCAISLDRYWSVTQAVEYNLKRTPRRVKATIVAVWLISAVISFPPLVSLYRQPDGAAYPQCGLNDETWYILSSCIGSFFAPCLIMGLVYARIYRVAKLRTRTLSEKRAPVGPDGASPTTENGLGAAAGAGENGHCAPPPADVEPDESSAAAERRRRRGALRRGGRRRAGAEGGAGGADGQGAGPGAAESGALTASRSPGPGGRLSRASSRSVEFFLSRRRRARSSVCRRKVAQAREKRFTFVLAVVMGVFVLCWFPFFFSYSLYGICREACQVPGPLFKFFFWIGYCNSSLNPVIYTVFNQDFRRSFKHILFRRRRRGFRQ

[14] = measured here: cell density z-score
[15] = measured here: nuclear c-Myc green intensity z-score
[16] = measured here: nuclear pErk red intensity z-score, stronger effect = higher value

Row | Compound | cell count [1] | inhibition [1] | inhibition of aggregation [2] | nuclei count [2] [%] | inhibition [3] | nuclei count [3] [%] | z-score [4, 14] | z-score [4, 15] | z-score [4, 16] | inhibition [5] | fluorescence slope [6] | NADPH fluorescence slope [7] | fluorescence slope [8] | outcome [9] | inhibition [10] | inhibition [11] | inhibition [12] | slope [13]
1 | Cc1cc(O)c(C(C)C)cc1N=C1CSC(=O)N1 | 428 | -5.3% (inactive) | 10.4% (inactive) | 60.9 | -9% (inactive) | 98.6 | 0.698 | -0.53 | 0.0977 | 12.8% (inactive) | -0.483 (inactive) | -5.3e-05 (inactive) | 0.00491 (inactive) | inactive | -20% (inactive) | 13% (inactive) | 19.6% (inactive) | 
2 | Cn1c(=O)[nH]c(=O)c2c1nc(N(CCO)Cc1ccccc1)n2Cc1ccccc1Cl | 650 | 4.6% (inactive) | -19.3% (inactive) | 139 | -37.5% (inactive) | 109 | 1.19 | -1.16 | -0.515 | 1.63% (inactive) | -0.438 (inactive) | -6.1e-05 (inactive) | 0.00652 (inactive) | inactive | 31.2% (inactive) | 16.5% (inactive) | 28.7% (inactive) | 
3 | Cc1c(O)c(CN2CCCC(C)C2)cc2c3c(c(=O)oc12)CCC3 (configuration not stated) | 695 | -6.3% (inactive) | -0.7% (inactive) | 102 | 30.2% (inactive) | 136 | -0.479 | 2 | 1.18 | -8.95% (inactive) | -0.0135 (inactive) | 8.2e-07 (inactive) | 0.00443 (inactive) | inactive | 0.622% (inactive) | 13.6% (inactive) | 16% (inactive) | 
4 | COC(=O)C(NC(C)=O)(Nc1nc2ccc(S(C)(=O)=O)cc2s1)C(F)(F)F (configuration not stated) | 473 | -7.9% (inactive) | 3.4% (inactive) | 102 | -30.1% (inactive) | 97.4 | -0.876 | 0.631 | 0.313 | 7.42% (inactive) | -0.51 (inactive) | -1e-05 (inactive) | 0.00507 (inactive) | inactive | -13% (inactive) | -0.421% (inactive) | 13.8% (inactive) | 
5 | C/C(=C\C(=O)O)CC(=O)O | 333 | -2.6% (inactive) | 25.8% (inactive) | 93.1 | -133% (inactive) | 117 | 0.304 | -0.204 | -2.54 | 19.4% (inactive) | -0.486 (inactive) | -0.000131 (inactive) | 0.00465 (inactive) | inactive | -0.382% (inactive) | 2.17% (inactive) | 13.5% (inactive) | 
6 | Cn1c(SCC(=O)N2CCOCC2)nnc1-c1cccc(NC(=O)c2ccccc2F)c1 | 576 | -2.8% (inactive) | -17.6% (inactive) | 115 | 17.5% (inactive) | 107 | -2.39 | 0.78 | -0.11 | 1.63% (inactive) | -0.578 (inactive) | -5.9e-05 (inactive) | 0.00616 (inactive) | inactive | 20.3% (inactive) | 13.9% (inactive) | 22.5% (inactive) | 
7 | O=S(=O)(c1ccc2ccccc2c1)N(CC(O)CN1CCOCC1)c1ccccc1 (configuration not stated) | 576 | -8.7% (inactive) | -10.4% (inactive) | 113 | -7.5% (inactive) | 105 | 0.984 | 1.41 | -0.234 | 1.42% (inactive) | -0.344 (inactive) | -3.3e-05 (inactive) | 0.00503 (inactive) | inactive | 143% (active) | 20.7% (inactive) | 14.9% (inactive) | 
8 | CCOC(=O)c1ccc(N=Cc2nc(-c3ccccc3)oc2OC(C)=O)cc1 | 794 | -6.6% (inactive) | -2.7% (inactive) | 98.2 | -0.4% (inactive) | 120 | 0.0584 | 0.0892 | -0.36 | 11.3% (inactive) | -0.395 (inactive) | -5.5e-05 (inactive) | 0.00761 (inactive) | inactive; toxic | 23.8% (inactive) | 4.63% (inactive) | 11.1% (inactive) | 
9 | CC(C)c1nc2n[nH]c(N)c2c2c1CCC2 | 359 | -3.7% (inactive) |  |  | -74.3% (inactive) | 148 | 0.678 | -1.06 | 0.961 | 5.26% (inactive) | -0.409 (inactive) | -0.000125 (inactive) |  |  | 2.52% (inactive) |  |  | 0.007 (inactive)
10 | N#C/C(=C\N1CCN(Cc2ccc3c(c2)OCO3)CC1)c1nc2ccccc2s1 | 359 | -3.7% (inactive) |  |  | -122% (inactive) | 170 | -0.883 | 0.284 | 0.578 | -14% (inactive) | -0.428 (inactive) | -0.000152 (inactive) |  |  | 100% (active) |  |  | 0.00144 (inactive)
11 | CC12CCC(C(=O)NCCCN3CCOCC3)(OC1=O)C2(C)C (configuration not stated) | 297 | 5.1% (inactive) |  |  | 12.1% (inactive) | 126 | 0.486 | 0.456 | 1.46 | 8.76% (inactive) | -0.425 (inactive) | -0.000122 (inactive) |  |  | -10.2% (inactive) |  |  | 0.0052 (inactive)
